# Shown are actives, neighbours in structure and some others; about 4.6% of the full set was active somewhere.
# NLRP3 yeast inh = blocks the NALP3 inflammasome reconstituted in yeast; Yeast reconstituted NLRP3/ASC/caspase-1, beta-gal luminescence, 24 h; inhibition, % at 10 µM; hit rate 0.39% among 330,000; AID 2825;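 active = inhibition of 50% or more; inactive = inhibition below 50%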;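 note: plate controls were induced DMSO wells for no effect and uninduced yeast grown without galactose for full effect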
# tim23-1 inh = inhibits growth of tim23-1 mutant yeast. S. cerevisiae tim23-1 growth, BacTiter-Glo luminescence, 24 h. inhibition, % at 20 µM. hit rate 1.3% among 330,000;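 active = growth inhibition of the mutant yeast at or above 50%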;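 note: temperature-sensitive mutant grown at 25 °C; plate controls were DMSO-treated mutant yeast for no effect and medium wells lacking yeast for full effect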
# PfHsp90 yeast 2 = growth inhibition of yeast expressing Plasmodium Hsp90; inhibition, % at 9.4 µM; hit rate 0.32% among 310,000; AID 504621; S. cerevisiae expressing PfHsp90, BacTiter-Glo ATP, 48 h; yeast lacking PDR1 and PDR3 efflux regulators;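 active = every replicate shows inhibition above about 80%, whatever the replicate mean, limit read from the data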;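 note: 0% = DMSO neutral controls and 100% = 20 µM radicicol positive controls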
# TIM10 inh = growth inhibitors of TIM10 yeast strain; S. cerevisiae TIM10 strain growth, BacTiter-Glo luminescence, 24 h; inhibition, % at 10 µM; hit rate 1.4% among 330,000;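 active = inhibition of 40% or more at the single tested concentration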;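 note: wild-type TIM10 isogenic control strain grown at permissive 25 °C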
# SKKanGAS inh = SKKanGAS growth inhibition; hit rate 1.3% among 300,000; inhibition, % at 7.5 µM; S. pyogenes SKKanGAS, kanamycin growth, BacTiter-Glo, 6 h;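 active = mean replicate score, as percent of positive control median, at least 50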;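 note: strain carries kanamycin resistance gene driven by streptokinase promoter and grows in 40 µg/ml kanamycin; loss of luminescence reflects streptokinase promoter inhibition or plain growth inhibition; 0% = median of DMSO wells and 100% = positive control at its reference dose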
# tim10-1 inh = growth inhibitors of tim10-1 mutant yeast; S. cerevisiae tim10-1 ts strain growth, BacTiter-Glo, 24 h; inhibition, % at 20 µM; hit rate 2.2% among 330,000; AID 463190;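 active = inhibition of at least 40%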;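 note: mutant grown at 25 °C; 0% = DMSO wells with yeast and 100% = wells holding no yeast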
# tim10 confirm = confirmation of TIM10 yeast growth inhibitors; shares compounds with TIM10 inh; S. cerevisiae tim10 strain growth, BacTiter-Glo luminescence, 24 h; inhibition, % at 10 µM; hit rate 63% among 4,600; AID 463215;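 active = inhibition of yeast growth at or above a set limit in either of two replicates at 10 µM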;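 note: this counterscreen used the strain with wild-type TIM10; 0% = yeast with DMSO and 100% = medium wells lacking yeast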
# An asterisk follows results filed as active; x = no result shown.
SMILES,NLRP3 yeast inh,tim23-1 inh,PfHsp90 yeast 2,TIM10 inh,SKKanGAS inh,tim10-1 inh,tim10 confirm
CSc1nc2ccc(NC(=O)c3ccc(F)c(F)c3)cc2s1,26,-20,25,2,4,-8,x
CCOC(=O)C1=C(C)N=C2SC(C(=O)OC)=CC(=O)N2C1c1cccc(OC)c1 (stereo not given),15,20,-12,11,16,13,x
COc1cccc(/C=N/NC(N)=S)c1OCc1cccc(Cl)c1,28,20,10,46*,-2,36,48*
CS(=O)(=O)c1cccc(C(=O)OCC(=O)NCc2cccs2)c1,-3,3,-6,72*,x,5,-8
COc1cc(S(=O)(=O)N(Cc2cccnc2)Cc2cccc(OC)c2OC)ccc1-n1cnnn1,0,5,5,-2,-5,16,x
Cc1cccc(C(=O)NCCNc2nc3cc(C)c(C)cc3cc2C)c1,-1,30,33,45*,-12,34,39*
COc1cccc(CN(C)C(=S)Nc2ccc(C)c(C)c2)c1,9,9,x,46*,3,30,3
COc1ccc(-c2cc(-c3ccc(OC)cc3)nc(-c3ccc4c(c3)NC(=O)CO4)c2)cc1,8,18,-9,41*,23,20,-4
Cc1cccc(/C=N\NC(=O)c2ccccc2-n2cccc2)c1,20,38,2,31,3,32,x
COc1ccccc1CNC(=O)N/C=C/c1ccc(Cl)cc1,24,-3,17,-14,5,-12,x
Cc1ccc(OC(=O)c2ccc(C)c([N+](=O)[O-])c2)cn1,19,7,10,-1,0,8,x
CCC(O)(c1ccc(OC)cc1)C(CN1CCOCC1)c1ccccc1 (stereo not given),11,30,-35,23,x,8,x
CCOC(=O)CSc1nnc2c(n1)C1(C)CCC2C1(C)C (stereo not given),-3,18,x,2,0,23,x
CC(C)(C)C1CCc2onc(C(=O)Nc3cnn(Cc4ccc(F)cc4)c3)c2C1 (stereo not given),8,2,15,4,4,14,x
CN1/C(=C\C(=O)COC(=O)c2ccc([N+](=O)[O-])o2)C(C)(C)c2ccccc21,24,-290,x,65*,19,16,75*
O=C1NC2(C=Cc3c(ccc4ccccc34)O2)Oc2ccccc21 (stereo not given),-4,34,8,41*,-6,25,28
O=C1CC(c2cccc(Cl)c2)CC(O)=C1C=Nc1cccc(Cl)c1 (stereo not given),25,-13,14,79*,8,15,80*
CC(=O)OCC(=O)[C@H]1CC[C@H]2[C@@H]3CCC4=CC(=O)CC[C@]4(C)[C@H]3CC[C@]12C,50,39,-2,-6,-8,13,x
N/C(=N\OC(=O)c1ccc2ccccc2c1)c1ccccc1Cl,26,15,100*,84*,8,36,85*
CCCCN(C(=O)CC1OC(=O)c2ccccc21)c1c(N)n(CCCC)c(=O)[nH]c1=O (stereo not given),17,-3,-29,1,-3,3,x
Cc1ccc(-c2nc3cc(N)ccc3o2)cc1,-12,25,2,41*,4,36,30*
O=c1c2c3c(sc2ncn1/N=C/c1ccc([N+](=O)[O-])o1)CCCC3,35,-79,105*,69*,3,-21,96*
O=C1CC(c2ccco2)CC(O)=C1C=Nc1ccccc1-c1ccccc1 (stereo not given),1,32,x,41*,-5,38,25
O=C(O)C1Sc2[nH]c(=O)sc2C2c3cc(Br)ccc3OC(=O)C12 (stereo not given),7,30,22,44*,2,22,33*
CC1=NNC(=O)C(CC(=O)Nc2ccc(Cl)c(Cl)c2)C1 (stereo not given),8,16,-7,2,-7,9,x
SMILES,NLRP3 yeast inh,tim23-1 inh,PfHsp90 yeast 2,TIM10 inh,SKKanGAS inh,tim10-1 inh,tim10 confirm
O=C(CSc1ccc2ccccc2n1)N/N=C/c1ccc(O)cc1,12,20,17,7,10,1,x
N=c1oc2ccccc2cc1C(=O)Nc1cccc(F)c1,4,47,-36,40*,5,-16,19
Nc1cc(-c2ccc(Br)cc2)nc2cc(-c3ccccc3)nn12,25,8,13,-6,40,4,x
Cc1ccc(-c2nc3cc(NS(=O)(=O)c4ccc(C)cc4)ccc3o2)cc1,7,35,-12,45*,85*,35,37*
O=c1c2cn[nH]c2nc(SCc2cc(=O)n3cc(Br)ccc3n2)n1-c1ccc(Br)cc1,3,1,-14,11,25,16,x
CC(C)(C)n1nnnc1C(c1cccc(C#N)c1)N1CCCc2ccccc21 (stereo not given),-3,37,4,43*,-1,36,25
N/C(=N\OC(=O)c1cccc(Cl)c1)c1cccnc1,-13,39,13,21,0,16,x
CC(NC(=O)COC(=O)c1cc([N+](=O)[O-])ccc1N1CCOCC1)c1ccccc1 (stereo not given),2,3,35,-1,-3,-9,x
CC(=O)c1cccc(S(=O)(=O)NCCC(=O)O)c1,9,4,20,-15,-3,18,x
CC(=O)Nc1ccc(/C=C(\C#N)C(=O)NC2CCCCC2C)cc1 (stereo not given),16,47,0,68*,7,38,45*
Cn1c(O)c(C2=c3ccccc3=NC2=O)sc1=Nc1ccc(Cl)cc1,9,11,13,49*,-2,27,18
COc1ccc(C2C(C#N)=C3NC(=O)c4c(sc5c4CCCCC5)N3C3=C2C(=O)CC(C)(C)C3)cc1 (stereo not given),-3,-21,x,43*,29,30,-1
COc1ccccc1NC(=O)Nc1cc(F)ccc1F,13,40,-15,46*,3,29,9
COc1ccc2[nH]c3c(c2c1)CCNC3c1ccc([N+](=O)[O-])o1 (stereo not given),15,12,18,41*,4,-43,54*
Cc1noc(C(=O)Nc2ccc3c(c2)OCO3)c1Cl,31,16,0,97*,-2,19,-1
COc1ccc(CC(=O)NNC2=Nc3cccc4cccc2c34)cc1OC,-2,-5,52,8,4,-12,x
c1ccc(N=Nc2ccc3cccccc2-3)cc1,27,19,-1,11,11,16,x
O=C1NC(=S)S/C1=C\c1coc2ccccc2c1=O,4,28,-22,44*,3,13,25
Nc1nc(Sc2ccc([N+](=O)[O-])cc2[N+](=O)[O-])n[nH]1,13,11,-31,4,2,7,x
Cc1cc(-c2ccc(N3CCOCC3)cc2)nc2ccccc12,25,48,-18,58*,-4,28,64*
